“And” between values parts separate entries of the source, which are not always exact repeats. Identical values can stand only once. Compounds without any hit were thinned out: in the full panel of roughly 83,000, 20% have a hit.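 For each line, cells grew in 96-well plates with the test compound present at a single concentration for 48 hours.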 The source made the active and inactive calls.
system: NCI-H460 lung; assay: NCI-60 one-dose screen, 48 h (100 = growth as untreated, 0 = no growth, -100 = all killed); settings: 10 µM
Experimental: Growth inhibition of the NCI-H460 human Non-Small Cell Lung tumor cell line is measured as a screen for anti-cancer activity. Cells are grown in 96 well plates and exposed to the test compound for 48 hours. Compounds are tested at a single concentration, which is 10^-5 M for most compounds. The reported endpoint is percent growth (GI% or GIPRCNT), where numbers from 0 - 100% represent growth inhibition, and numbers from -100% - 0 represent cell death. For example, a value of 40 represents 60% growth inhibition. A value of 0 means no net growth occurred over the course of the experiment. A value of -40 indicates 40% of cells at the beginning of the experiment died by the end of the experiment. A value of -100 means all cells are dead at the end of the experiment.
NCI-60 Human Tumor Cell Lines Screen was performed using the standard one-dose NCI protocol, which is described in more detail at https://dtp.cancer.gov/discovery_development/nci-60/default.htm.
Compounds with GIPRCNT values below 10 were considered active. Activity score was based on GIPRCNT using the following formula: […]
Score is 0 for GIPRCNT values of 100 or above, 50 for GIPRCNT values of 0, and 100 for GIPRCNT values of -100.

SMILES | growth
O=C(O)c1sccc1O | 91.2% (inactive)
CCc1ccccc1-n1c(N)c(C#N)c(-c2ccc(OC)c(OC)c2)c(C#N)c1=O | 121% (inactive)

same assay, conditions: 10 µM unless noted

SMILES | growth
Cc1cc(O)c(C(C)C)cc1S(=O)(=O)O (tested in a mixture with another compound) | 99.1% (inactive) and 1.34% (active) and 108% (inactive)
Cc1ccc(S(=O)(=O)NCN2C(=O)c3ccccc3C2=O)cc1 | 113% (inactive)
Oc1nc(NCCc2ccccc2)sc1/C=C1\C=Nc2ncccc21 | 15.1% (inactive) and 14.1% (inactive)
CC(C)Oc1ccc2cc(-c3nn(CC4CCNCC4)c4ncnc(N)c34)ccc2c1 | 102% (inactive) and 15.8% (inactive)
Cc1cccc(/C=C\C(=O)c2ccc(Cl)cc2)c1 | 110% (inactive) and 102% (inactive)
Clc1nc(Oc2ccccc2)nc(-c2cn(-c3ccccc3)c3ccccc23)n1 | 97.2% (inactive)
CC(/C=N/N1C(=O)c2ccccc2C1=O)c1ccccc1 (stereo not given) | 108% (inactive)
COC(=O)/C=C/c1cc(O)c2c(c1)C(C(=O)OC)C(c1ccc(O)c(O)c1)O2 (stereo not given) | 28% (inactive) and 17.7% (inactive)
CC12CCC(CC1)C(C)(C)O2 | 118% (inactive)
NC(=O)NO | 106% (inactive) and 62.3% (inactive)
O=C1c2c(O)cc(O)cc2OC(c2ccc(O)c(O)c2)C1O (stereo not given) | 107% (inactive)
O=C(/C=C\c1ccnc2ccccc12)c1ccc([N+](=O)[O-])cc1 | 99.7% (inactive) and 79.8% (inactive)
CC1=NN(c2ccccc2)C(=O)C1C(=O)c1ccccc1 (stereo not given) | 108% (inactive)
COc1ccc2c(=O)cc(-c3ccccc3)[nH]c2c1 | 6.58% (active) and 4.24% (active)
CCCCCCCCCCCCCCCc1cc(O)ccc1N | 109% (inactive) and 102% (inactive)
O=C1CCN(Cc2ccccc2)C(=S)N1 | 113% (inactive) and 105% (inactive)
CCNC(=O)Nc1ccc(-c2nc3c(c(N4CCOC[C@@H]4C)n2)CCN(C2COC2)C3)cc1 | 25.7% (inactive) and 14.3% (inactive)
O=C(O)CSCc1nc2ccccc2[nH]1 | 105% (inactive)

SMILES | growth
N=C1N=C(N)CS1 | 103% (inactive)
N#C/C(=C/c1c(O)ccc2ccccc12)C(N)=O | 103% (inactive)
c1ccc2c(CC3=NCCN3)cccc2c1 | 108% (inactive) and 105% (inactive)
O=C(Cc1cccc2ccccc12)N/N=C/c1ccc2c(c1)CCC2 | 81.5% (inactive)
CCN(CC)CCC(CNc1c2ccc([N+](=O)[O-])cc2nc2cc(OC)c(OC)cc12)c1ccccc1 (stereo not given) | 6.85% (active) and -100% (active)
CN(C)c1ccc2nc3ccc(N)cc3[n+](-c3ccccc3)c2c1 | 9.65% (active) and 9.63% (active)
CCOc1ccc2cc(-c3nn(CC4CCNCC4)c4ncnc(N)c34)ccc2c1 | 96.7% (inactive) and 49.7% (inactive)
COc1c(/C(C)=N/N=c2sc(C(C)=O)nn2-c2ccc(Cl)cc2)c(Oc2ccccc2)c(OC)c2occc12 | 99.2% (inactive) and 103% (inactive)
CCOC(=O)c1c(C)oc(C)c(C(=O)OCC)c1=O | 108% (inactive) and 104% (inactive)
CCC(=O)C(CC)c1cccc(OC)c1 (stereo not given) | 107% (inactive)
O=C(CN1CCOCC1)N1CCOCC1 | 111% (inactive) and 114% (inactive)
Cc1ccc2nc3c(nc2c1)-c1cccc2cccc-3c12 | 72.4% (inactive)
O=C(Nc1ccc(Br)cc1)c1cc(Br)ccc1O | 2.62% (active) and 3.86% (active)
CC(O)Cn1cnc2c1c(=O)n(C)c(=O)n2C (stereo not given) | 118% (inactive)
CCN(CC)CCCC(CNc1ccnc2cc(Cl)ccc12)c1ccc(Cl)cc1 (stereo not given) | 24.3% (inactive) and -63.6% (active)
CCN(CC)CCC(CNc1ccnc2cc(Cl)ccc12)c1ccc(OC)cc1 (stereo not given) | 70.1% (inactive) and 62.9% (inactive)
Cc1nnc(NC/C=C/c2ccccc2)s1 | 105% (inactive) and 108% (inactive)
CC(=O)Oc1cc(C(=O)O)cc(OC(C)=O)c1OC(C)=O | 113% (inactive) and 108% (inactive)

same assay, conditions: 100 µM

SMILES | growth
O=C(O)c1sccc1O | 30.1% (inactive)
CCc1ccccc1-n1c(N)c(C#N)c(-c2ccc(OC)c(OC)c2)c(C#N)c1=O | 30.1% (inactive)

From PubChem BioAssay (NCI)
